Experiment in all cases: DAPPL (digital affinity profiling via proximity ligation, sequencing); 10 mM Tris-HCl pH 7.5, 50 mM NaCl, 1 mM DTT, 4% glycerol, room temperature, 30 min; GST-TFs on glutathione beads, 16-mer random dsDNA library, 0.1% formaldehyde crosslink after washing; high values mean tight binding
Experiment [1] deals with T1, FEV (Homo sapiens, UniProt Q99581 1-238).
T1 sequence: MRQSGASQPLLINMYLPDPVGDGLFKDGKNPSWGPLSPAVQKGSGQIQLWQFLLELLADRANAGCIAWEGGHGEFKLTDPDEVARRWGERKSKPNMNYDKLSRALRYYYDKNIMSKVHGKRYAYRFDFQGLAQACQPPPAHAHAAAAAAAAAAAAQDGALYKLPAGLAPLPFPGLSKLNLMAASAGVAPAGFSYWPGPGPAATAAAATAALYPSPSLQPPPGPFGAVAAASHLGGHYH
To be noted: protein: recombinant; tags: N-terminal GST; dsDNA, one strand shown. The procedure, abridged: (§1)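 After expression in yeast as GST fusions, human transcription factors were bound to glutathione beads, DNA-barcoded and mixed with a tag-only sample. The pools were incubated with 200 nmole of a 16-mer random double-stranded DNA library in Tris/NaCl/DTT/glycerol buffer (30 min, room temperature), washed and crosslinked with 0.1% formaldehyde. Proximity ligation with BsaI/T4 ligase ran for 1 h at 37 °C, before PCR amplification and sequencing on an Illumina NextSeq500. Binding signal is a hexamer's read frequency for a factor divided by its frequency for the tag-only sample.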

Experiment [2] deals with ETV5 (Homo sapiens, UniProt P41161 1-510). Particulars: protein: recombinant; tags: N-terminal GST; dsDNA, one strand shown. The procedure, abridged: as §1
ETV5, sequence (P41161 whole entry): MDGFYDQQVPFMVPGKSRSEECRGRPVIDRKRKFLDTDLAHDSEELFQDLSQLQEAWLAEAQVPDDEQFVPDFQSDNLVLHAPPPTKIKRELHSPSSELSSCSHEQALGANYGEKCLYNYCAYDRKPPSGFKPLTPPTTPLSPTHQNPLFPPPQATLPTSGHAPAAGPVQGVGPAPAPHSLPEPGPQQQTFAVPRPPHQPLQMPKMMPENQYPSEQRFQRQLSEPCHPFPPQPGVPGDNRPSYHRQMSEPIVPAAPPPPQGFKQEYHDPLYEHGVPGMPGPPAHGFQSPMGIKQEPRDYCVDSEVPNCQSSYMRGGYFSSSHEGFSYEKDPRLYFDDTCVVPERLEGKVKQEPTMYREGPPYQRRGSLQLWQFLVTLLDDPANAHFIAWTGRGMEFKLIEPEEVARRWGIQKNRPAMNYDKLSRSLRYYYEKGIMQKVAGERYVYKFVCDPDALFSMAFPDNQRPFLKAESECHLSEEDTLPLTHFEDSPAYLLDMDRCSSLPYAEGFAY
Experiment [3] deals with HSF1 (Homo sapiens, UniProt Q00613 1-529). Particulars: protein: recombinant; tags: N-terminal GST; chain copies: 3; dsDNA, one strand shown. The procedure, abridged:
as §1

In experiment [4] the target is T2, SPIC (Homo sapiens, UniProt Q8N5J4 1-248).
T2 sequence: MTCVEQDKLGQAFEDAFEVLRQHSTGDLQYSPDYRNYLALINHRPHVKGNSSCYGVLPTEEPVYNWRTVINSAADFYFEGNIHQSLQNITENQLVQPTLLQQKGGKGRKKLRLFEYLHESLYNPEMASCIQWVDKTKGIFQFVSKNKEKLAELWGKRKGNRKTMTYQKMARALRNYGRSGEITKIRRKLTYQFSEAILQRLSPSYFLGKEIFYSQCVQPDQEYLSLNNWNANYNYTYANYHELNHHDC
To be noted: protein: recombinant; tags: N-terminal GST; dsDNA, one strand shown. The procedure, abridged: as §1

Experiment [5] has as its target ELF4 (Homo sapiens, UniProt Q99607 1-663). To be noted: protein: recombinant; tags: N-terminal GST; dsDNA, one strand shown. The procedure, abridged:
as §1

The target of experiment [6] is T3, ELK4 (Homo sapiens, UniProt P28324-2 1-405).
T3 sequence: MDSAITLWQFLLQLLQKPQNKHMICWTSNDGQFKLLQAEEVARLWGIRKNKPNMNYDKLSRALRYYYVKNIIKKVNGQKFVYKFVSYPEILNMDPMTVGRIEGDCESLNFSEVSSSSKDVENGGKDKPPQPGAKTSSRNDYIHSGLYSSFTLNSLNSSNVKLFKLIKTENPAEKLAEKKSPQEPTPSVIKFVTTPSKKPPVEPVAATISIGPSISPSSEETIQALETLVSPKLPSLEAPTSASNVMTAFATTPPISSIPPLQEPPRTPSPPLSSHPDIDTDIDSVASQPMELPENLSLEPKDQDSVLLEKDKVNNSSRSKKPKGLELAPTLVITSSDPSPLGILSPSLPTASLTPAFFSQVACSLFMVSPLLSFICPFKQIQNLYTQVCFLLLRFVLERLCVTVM
Particulars: protein: recombinant; tags: N-terminal GST; dsDNA, one strand shown. The procedure, abridged:
as §1

The target of experiment [7] is T4, ETV2 (Homo sapiens, UniProt O00321 1-342).
T4 sequence: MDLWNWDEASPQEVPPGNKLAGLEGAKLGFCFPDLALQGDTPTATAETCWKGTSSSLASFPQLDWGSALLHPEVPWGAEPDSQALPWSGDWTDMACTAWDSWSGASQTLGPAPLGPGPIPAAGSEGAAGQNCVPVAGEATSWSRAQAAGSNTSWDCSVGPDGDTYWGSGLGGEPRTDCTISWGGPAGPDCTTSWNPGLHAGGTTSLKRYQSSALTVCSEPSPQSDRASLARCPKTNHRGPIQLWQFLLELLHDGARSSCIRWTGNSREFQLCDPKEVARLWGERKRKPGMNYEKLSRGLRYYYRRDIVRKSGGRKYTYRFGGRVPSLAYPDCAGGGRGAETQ
Particulars: protein: recombinant; tags: N-terminal GST; dsDNA, one strand shown. The procedure, abridged: as §1

The target in experiment [8] is T5, ELF3 (Homo sapiens, UniProt P78545 1-371).
T5 sequence: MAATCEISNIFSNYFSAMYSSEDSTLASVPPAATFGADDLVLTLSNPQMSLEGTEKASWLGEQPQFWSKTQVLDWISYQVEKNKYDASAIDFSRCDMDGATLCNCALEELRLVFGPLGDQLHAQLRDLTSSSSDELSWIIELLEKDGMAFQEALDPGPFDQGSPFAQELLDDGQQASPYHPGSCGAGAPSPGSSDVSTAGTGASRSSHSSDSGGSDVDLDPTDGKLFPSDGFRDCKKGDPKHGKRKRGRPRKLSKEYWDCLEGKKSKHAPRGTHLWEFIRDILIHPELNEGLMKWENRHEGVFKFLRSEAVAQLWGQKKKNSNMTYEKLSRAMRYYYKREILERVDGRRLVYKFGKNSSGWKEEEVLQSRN
To be noted: protein: recombinant; tags: N-terminal GST; dsDNA, one strand shown. The procedure, abridged: as §1

For experiment [9], the target named is CRX (Homo sapiens, UniProt O43186 1-299). To be noted: protein: recombinant; tags: N-terminal GST; dsDNA, one strand shown. The procedure, abridged: as §1
CRX, sequence (O43186 whole entry): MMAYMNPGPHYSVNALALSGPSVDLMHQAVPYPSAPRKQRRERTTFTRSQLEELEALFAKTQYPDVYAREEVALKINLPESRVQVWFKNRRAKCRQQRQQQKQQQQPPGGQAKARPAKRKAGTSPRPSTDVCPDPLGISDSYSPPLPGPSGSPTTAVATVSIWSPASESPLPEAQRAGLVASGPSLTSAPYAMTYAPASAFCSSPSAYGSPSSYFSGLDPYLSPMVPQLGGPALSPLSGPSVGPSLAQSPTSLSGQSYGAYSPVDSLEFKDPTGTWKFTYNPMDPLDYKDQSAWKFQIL
Experiment [10] concerns the target ETV1 (Homo sapiens, UniProt P50549 1-477). To be noted: protein: recombinant; tags: N-terminal GST; dsDNA, one strand shown. The procedure, abridged: as §1
Experiment [11] deals with T6, ERF (Homo sapiens, UniProt P50548 1-548).
T6 sequence: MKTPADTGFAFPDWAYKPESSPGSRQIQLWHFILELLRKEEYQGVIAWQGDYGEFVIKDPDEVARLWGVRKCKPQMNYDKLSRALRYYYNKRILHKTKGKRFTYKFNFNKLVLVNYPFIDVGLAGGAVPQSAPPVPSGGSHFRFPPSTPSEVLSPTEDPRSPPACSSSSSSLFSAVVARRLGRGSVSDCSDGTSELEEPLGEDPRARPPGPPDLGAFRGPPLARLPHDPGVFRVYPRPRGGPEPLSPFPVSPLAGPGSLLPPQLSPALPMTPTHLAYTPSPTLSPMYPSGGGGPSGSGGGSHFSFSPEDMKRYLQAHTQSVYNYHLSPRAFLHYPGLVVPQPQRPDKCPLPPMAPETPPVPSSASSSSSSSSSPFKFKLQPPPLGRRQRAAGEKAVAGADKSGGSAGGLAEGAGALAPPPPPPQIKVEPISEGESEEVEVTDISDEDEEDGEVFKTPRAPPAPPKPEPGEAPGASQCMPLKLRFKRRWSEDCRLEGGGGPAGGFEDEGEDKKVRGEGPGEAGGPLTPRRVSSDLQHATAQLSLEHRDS
Particulars: protein: recombinant; tags: N-terminal GST; dsDNA, one strand shown. The procedure, abridged:
as §1

Experiment [12] concerns the target T7, ETV3L (Homo sapiens, UniProt Q6ZN32 1-361).
T7 sequence: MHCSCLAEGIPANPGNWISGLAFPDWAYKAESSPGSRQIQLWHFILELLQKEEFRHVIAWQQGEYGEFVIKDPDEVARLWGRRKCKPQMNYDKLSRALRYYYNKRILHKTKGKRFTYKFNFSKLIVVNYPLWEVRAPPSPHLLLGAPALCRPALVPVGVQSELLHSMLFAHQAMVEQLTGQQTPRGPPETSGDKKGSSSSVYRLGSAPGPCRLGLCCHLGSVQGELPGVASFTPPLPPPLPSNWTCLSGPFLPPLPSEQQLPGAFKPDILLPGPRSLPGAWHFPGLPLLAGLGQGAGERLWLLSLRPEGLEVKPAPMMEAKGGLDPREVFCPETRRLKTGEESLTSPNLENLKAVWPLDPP
To be noted: protein: recombinant; tags: N-terminal GST; dsDNA, one strand shown. The procedure, abridged: as §1

The target in experiment [13] is T8, ETS2 (Homo sapiens, UniProt P15036 1-469).
T8 sequence: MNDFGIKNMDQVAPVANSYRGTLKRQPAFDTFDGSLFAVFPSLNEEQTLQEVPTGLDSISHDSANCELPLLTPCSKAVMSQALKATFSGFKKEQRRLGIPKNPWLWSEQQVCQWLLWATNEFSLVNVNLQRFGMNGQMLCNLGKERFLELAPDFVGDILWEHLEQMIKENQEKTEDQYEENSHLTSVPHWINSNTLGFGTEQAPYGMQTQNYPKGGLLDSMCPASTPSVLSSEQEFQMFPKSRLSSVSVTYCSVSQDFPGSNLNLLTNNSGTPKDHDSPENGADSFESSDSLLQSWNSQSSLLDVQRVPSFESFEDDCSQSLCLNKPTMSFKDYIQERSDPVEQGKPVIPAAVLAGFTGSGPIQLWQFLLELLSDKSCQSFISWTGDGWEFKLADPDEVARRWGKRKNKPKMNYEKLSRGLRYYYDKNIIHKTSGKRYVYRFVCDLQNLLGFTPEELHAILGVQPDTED
To be noted: protein: recombinant; tags: N-terminal GST; dsDNA, one strand shown. The procedure, abridged:
as §1

The target of experiment [14] is T9, SPDEF (Homo sapiens, UniProt O95238 1-335).
T9 sequence: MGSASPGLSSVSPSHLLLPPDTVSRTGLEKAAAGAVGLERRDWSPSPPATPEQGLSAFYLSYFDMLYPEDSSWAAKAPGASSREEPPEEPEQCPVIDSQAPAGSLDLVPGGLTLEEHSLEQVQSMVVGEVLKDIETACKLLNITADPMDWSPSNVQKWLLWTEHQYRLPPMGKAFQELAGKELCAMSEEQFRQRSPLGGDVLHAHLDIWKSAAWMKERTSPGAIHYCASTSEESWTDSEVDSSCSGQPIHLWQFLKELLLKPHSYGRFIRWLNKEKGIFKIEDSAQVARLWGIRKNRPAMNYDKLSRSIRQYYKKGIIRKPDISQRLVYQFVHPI
To be noted: protein: recombinant; tags: N-terminal GST; dsDNA, one strand shown. The procedure, abridged:
as §1

Experiment [15] addresses T10, ETV7 (Homo sapiens, UniProt Q9Y603 1-341).
T10 sequence: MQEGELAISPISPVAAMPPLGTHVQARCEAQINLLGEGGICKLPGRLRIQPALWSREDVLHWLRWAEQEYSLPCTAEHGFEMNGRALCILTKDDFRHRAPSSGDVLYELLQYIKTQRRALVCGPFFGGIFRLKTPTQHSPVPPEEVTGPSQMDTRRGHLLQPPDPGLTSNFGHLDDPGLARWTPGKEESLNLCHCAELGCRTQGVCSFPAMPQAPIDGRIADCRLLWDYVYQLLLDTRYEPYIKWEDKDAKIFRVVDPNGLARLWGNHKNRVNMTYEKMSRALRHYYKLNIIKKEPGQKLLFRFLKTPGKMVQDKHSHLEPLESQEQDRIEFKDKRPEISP
Particulars: protein: recombinant; tags: N-terminal GST; dsDNA, one strand shown. The procedure, abridged: as §1

The target in experiment [16] is T11, ELF5 (Homo sapiens, UniProt Q9UKW6-2 1-255).
T11 sequence: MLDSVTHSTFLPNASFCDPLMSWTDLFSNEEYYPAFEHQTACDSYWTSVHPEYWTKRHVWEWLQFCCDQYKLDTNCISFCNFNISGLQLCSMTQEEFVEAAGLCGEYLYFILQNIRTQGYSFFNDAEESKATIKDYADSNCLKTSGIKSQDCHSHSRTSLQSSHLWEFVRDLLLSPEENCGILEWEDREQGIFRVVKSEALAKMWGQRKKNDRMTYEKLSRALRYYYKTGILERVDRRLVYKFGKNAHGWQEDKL
Particulars: protein: recombinant; tags: N-terminal GST; dsDNA, one strand shown. The procedure, abridged:
as §1

Experiment [17] deals with T12, ETV3 (Homo sapiens, UniProt P41162-2 1-143).
T12 sequence: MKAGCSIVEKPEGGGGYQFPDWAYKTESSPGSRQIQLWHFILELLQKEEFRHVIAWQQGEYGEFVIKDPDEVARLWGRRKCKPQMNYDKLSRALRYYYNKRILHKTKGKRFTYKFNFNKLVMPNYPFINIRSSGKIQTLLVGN
To be noted: protein: recombinant; tags: N-terminal GST; dsDNA, one strand shown. The procedure, abridged: as §1

For experiment [18], the target named is ETV6 (Homo sapiens, UniProt P41212 1-452). Particulars: protein: recombinant; tags: N-terminal GST; dsDNA, one strand shown. The procedure, abridged:
as §1

ELF4, sequence (Q99607 whole entry): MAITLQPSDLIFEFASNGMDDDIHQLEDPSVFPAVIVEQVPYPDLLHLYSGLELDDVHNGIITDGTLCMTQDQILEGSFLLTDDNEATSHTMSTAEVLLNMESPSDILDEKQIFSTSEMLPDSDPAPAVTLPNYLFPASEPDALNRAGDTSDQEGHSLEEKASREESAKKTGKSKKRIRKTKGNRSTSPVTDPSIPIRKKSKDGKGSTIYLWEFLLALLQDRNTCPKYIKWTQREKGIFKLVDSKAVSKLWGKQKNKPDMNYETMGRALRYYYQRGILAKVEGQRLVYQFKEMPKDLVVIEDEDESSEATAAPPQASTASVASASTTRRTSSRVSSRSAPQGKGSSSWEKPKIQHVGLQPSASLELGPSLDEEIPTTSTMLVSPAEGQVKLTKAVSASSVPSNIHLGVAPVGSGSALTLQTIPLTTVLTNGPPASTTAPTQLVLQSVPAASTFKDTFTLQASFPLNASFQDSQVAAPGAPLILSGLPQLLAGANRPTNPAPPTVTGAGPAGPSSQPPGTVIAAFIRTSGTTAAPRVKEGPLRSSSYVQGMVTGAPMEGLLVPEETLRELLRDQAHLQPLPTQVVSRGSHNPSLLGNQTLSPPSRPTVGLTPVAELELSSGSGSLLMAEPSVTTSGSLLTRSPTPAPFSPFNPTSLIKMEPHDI
HSF1, sequence (Q00613 whole entry): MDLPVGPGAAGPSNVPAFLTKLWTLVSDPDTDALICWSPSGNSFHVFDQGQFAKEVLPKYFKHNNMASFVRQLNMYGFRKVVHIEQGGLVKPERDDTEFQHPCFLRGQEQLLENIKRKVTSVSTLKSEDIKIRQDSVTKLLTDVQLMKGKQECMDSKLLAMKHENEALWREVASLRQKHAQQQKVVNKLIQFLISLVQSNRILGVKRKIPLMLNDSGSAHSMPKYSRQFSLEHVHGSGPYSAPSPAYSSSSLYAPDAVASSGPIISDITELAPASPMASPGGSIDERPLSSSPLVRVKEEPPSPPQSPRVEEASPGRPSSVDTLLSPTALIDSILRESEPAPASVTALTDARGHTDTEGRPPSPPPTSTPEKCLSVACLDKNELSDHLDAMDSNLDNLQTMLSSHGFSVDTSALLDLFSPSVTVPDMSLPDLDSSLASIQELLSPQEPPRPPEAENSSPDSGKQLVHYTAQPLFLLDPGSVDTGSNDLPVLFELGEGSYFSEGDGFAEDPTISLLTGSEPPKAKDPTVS
ETV1, sequence (P50549 whole entry): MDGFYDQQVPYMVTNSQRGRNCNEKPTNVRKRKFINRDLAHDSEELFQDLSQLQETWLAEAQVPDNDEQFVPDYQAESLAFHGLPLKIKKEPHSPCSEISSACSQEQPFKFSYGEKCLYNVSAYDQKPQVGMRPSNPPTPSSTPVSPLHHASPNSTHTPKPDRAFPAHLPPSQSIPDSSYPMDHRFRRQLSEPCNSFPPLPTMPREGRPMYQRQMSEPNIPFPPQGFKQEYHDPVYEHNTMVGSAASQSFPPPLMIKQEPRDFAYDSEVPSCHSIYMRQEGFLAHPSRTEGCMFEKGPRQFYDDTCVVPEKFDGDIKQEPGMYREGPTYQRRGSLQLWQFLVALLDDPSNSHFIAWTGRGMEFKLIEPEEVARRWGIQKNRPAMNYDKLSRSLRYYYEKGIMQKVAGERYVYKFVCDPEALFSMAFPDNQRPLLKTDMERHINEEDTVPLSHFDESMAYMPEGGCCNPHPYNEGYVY
ETV6, sequence (P41212 whole entry): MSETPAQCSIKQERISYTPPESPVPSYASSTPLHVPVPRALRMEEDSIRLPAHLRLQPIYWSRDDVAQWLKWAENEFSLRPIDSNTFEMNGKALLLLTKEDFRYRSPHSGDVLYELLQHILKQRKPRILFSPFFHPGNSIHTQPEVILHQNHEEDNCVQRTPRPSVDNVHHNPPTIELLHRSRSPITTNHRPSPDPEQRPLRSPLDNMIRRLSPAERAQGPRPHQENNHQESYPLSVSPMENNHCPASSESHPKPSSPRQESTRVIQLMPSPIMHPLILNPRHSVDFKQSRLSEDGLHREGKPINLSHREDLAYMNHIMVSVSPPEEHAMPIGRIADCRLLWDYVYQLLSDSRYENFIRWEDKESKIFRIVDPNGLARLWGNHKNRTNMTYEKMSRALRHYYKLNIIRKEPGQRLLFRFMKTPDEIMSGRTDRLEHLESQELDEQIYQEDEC

For the sequence GCACTA, the binding signal in experiment [1] is 1.19 fold enrichment (6-mer frequency, TF over GST control); in experiment [2], 1.13 fold enrichment (6-mer frequency, TF over GST control); in experiment [3], 1.11 fold enrichment (6-mer frequency, TF over GST control); in experiment [4], 1.12 fold enrichment (6-mer frequency, TF over GST control); in experiment [5], 1.27 fold enrichment (6-mer frequency, TF over GST control); in experiment [6], 1.13 fold enrichment (6-mer frequency, TF over GST control). In addition, the binding signal in experiment [7] is 1.22 fold enrichment (6-mer frequency, TF over GST control); in [8] it was 1.29 fold enrichment (6-mer frequency, TF over GST control); in [9] it was 1.17 fold enrichment (6-mer frequency, TF over GST control); in experiment [10], 1.15 fold enrichment (6-mer frequency, TF over GST control); in experiment [11], 1.19 fold enrichment (6-mer frequency, TF over GST control); in [12], 1.23 fold enrichment (6-mer frequency, TF over GST control). The binding signal in experiment [13] is 1.21 fold enrichment (6-mer frequency, TF over GST control); in experiment [14], 1.16 fold enrichment (6-mer frequency, TF over GST control); in experiment [15], 1.2 fold enrichment (6-mer frequency, TF over GST control); in experiment [16] it was 1.1 fold enrichment (6-mer frequency, TF over GST control); in experiment [17], 1.22 fold enrichment (6-mer frequency, TF over GST control); in experiment [18], 1.09 fold enrichment (6-mer frequency, TF over GST control).

These data come from PMC7862700, “An all-to-all approach to the identification of sequence-specific readers for epigenetic DNA modifications on cytosine”.
